Screening data from PubChem BioAssay.
Compounds with a hit are over-represented: about 3.1% of the library has one in this group of screens.
C2C12 statin: suppressors of simvastatin-induced myotoxicity in C2C12 myotubes. rescue of ATP level, % at 7.49 µM. ATP luminescence, 48 h; scaled: DMSO 0, geranylgeraniol control 100. 330,000 tested, 0.78% active;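 active means mean ATP rescue above about 67%, or every replicate alone reaching that limit, limit read from the data, passing the limit was not always enough; inconclusive means no clear call, values can overlap the other calls; inactive means mean under the limit and some replicate under it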;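 further: myotubes were challenged with 10 µM simvastatin during compound exposure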
EWS-Fli block: inhibitors of EWS/Fli oncoprotein transcriptional activity; A673 NR0B1-luciferase reporter, viability-normalised; inhibition, % at 12.6 µM; 350,000 tested, 0.67% active;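 active means mean inhibition of at least 50% after viability correction, with every replicate also passing that limit; inconclusive means mean reaches 50% but only one of two replicates passes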;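 further: firefly luciferase signal divided by Alamar Blue viability fluorescence both relative to DMSO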
PAX8 inh HTS: lowers PAX8-driven luciferase in RMG-I cells | 360,000 tested, 1.2% active | AID 652154 | RMG-I TPO-luciferase reporter, SteadyGlo, 24 h | inhibition, % at 12.6 µM;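 active means mean replicate inhibition at least 60% with every replicate also reaching 60%; inconclusive means only one of the two criteria is met; inactive means mean below 60% and not all replicates reaching 60%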;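 further: luciferase light reporting Pax8 driven TPO promoter activity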
INS-1E GSIS act: primary screen for activators of insulin secretion dependent on glucose, INS-1E cells, GLuc reporter luminescence; INS-1E GLuc reporter insulin secretion, 2-3 h; activation, % at 16.6 µM; 370,000 tested, 0.61% active;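 active means lowest replicate activation of at least 40%, so every replicate reaches that level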
Env fusion inh: HIV envelope-mediated fusion inhibition; HeLa-JRFL Env/CEM21 cell fusion, luciferase; inhibition, % at 12.3 µM; 360,000 tested, 1.1% active;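 active means mean replicate inhibition score of at least 50 and every replicate individually at or above 50; inconclusive means only one of the two criteria met; inactive means mean below 50 and not all replicates reaching 50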
miR-122 sensor: miR-122 inhibition in Huh7 cells; Huh7 miR-122 Renilla luciferase sensor, 48 h; neutral wells = 0, positive control = 100; activation (reporter increase), % at 12.5 µM; 340,000 tested, 0.3% active; AID 602342;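 active means mean replicate activation score at least 90 and every replicate individually at or above 90; inconclusive means only one of the two criteria met; inactive means neither criterion met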;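 further: higher luciferase means less miR-122 activity so hits act as miR-122 inhibitors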
A number is an active result; - = inactive; ? = inconclusive; . = no result shown; [ ] = dose if it differs, or a comment.

SMILES	C2C12 statin	EWS-Fli block	PAX8 inh HTS	INS-1E GSIS act	Env fusion inh	miR-122 sensor
COc1ccc2c3c([nH]c2c1)[C@H](CO)N(C(=O)c1ccc(F)cc1)CC31CN(C(=O)NC(C)C)C1	.	-	-	-	.	.
Cn1c(=O)c2c(nc(NC3CCCCC3)n2CC(O)COc2ccccc2)n(C)c1=O (configuration not stated)	81	.	.	.	.	-
CO[C@@H]1CN(C)C(=O)c2cc(NC(=O)c3nc4ccccc4s3)ccc2OC[C@H](C)NC[C@H]1C	-	-	84.4	-	.	.
Cc1cc(NC(=O)CSc2nc3ccsc3c(=O)n2Cc2ccccn2)n[nH]1	93.1	-	.	-	.	-
COC(=O)[C@H]1[C@H](CO)[C@H]2Cn3c(cccc3=O)[C@H]2N1C(=O)C1CCCCC1	-	-	.	-	.	-
Cc1nc2c(-c3ccc(F)cc3)c(C)nn2c(C)c1CCC(=O)Nc1ccccc1	.	-	-	-	63	.
C[C@H]1CN([C@@H](C)CO)C(=O)c2cccc(NC(=O)Nc3cccc4ccccc34)c2O[C@H]1CN(C)CC1CC1	.	-	90	-	.	.
C[C@H](CO)N1C[C@H](C)[C@H](CN(C)C(=O)Cc2ccccc2)Oc2ncc(C#Cc3ccccc3F)cc2C1=O	-	-	.	-	-	-
CC=Cc1ccc2n(c1=O)C[C@@H]1[C@@H](CO)[C@H](C(=O)N3CCC(Cc4ccccc4)CC3)N(CCC)[C@H]21 (mixture of isomers)	.	-	-	-	.	.
C[C@@H]1CCCCO[C@@H](CN(C)Cc2ccc(C(F)(F)F)cc2)[C@@H](C)CN([C@H](C)CO)C(=O)c2cc(NC(=O)c3ccccc3)ccc2O1	.	-	-	-	-	-
COc1ccc(/C=C/C(=O)NC(=S)N2CCCCC2)cc1OC	-	-	-	-	-	-
COc1ccc(-c2c(C)nn3c(C(F)(F)F)cc(C)nc23)cc1	-	-	-	.	87.1	-
CCC(=O)N(C[C@H]1[C@H](c2ccccc2)[C@@H](CO)N1S(C)(=O)=O)C(C)C	.	.	.	-	.	.
C[C@@H]1CN([C@H](C)CO)C(=O)c2cccc(NC(=O)C3CC3)c2O[C@H]1CN(C)Cc1ccc(C(F)(F)F)cc1	-	-	.	-	-	106[16.7 µM]
C[C@H](CO)N1C[C@H](C)[C@@H](CN(C)C(=O)C2CCCCC2)OCCCC[C@H](C)Oc2ccc(NS(=O)(=O)c3ccc(Cl)cc3)cc2C1=O	.	-	88	-	-	-
Cc1ccc(S(=O)(=O)Nc2ccc3c(c2)CC(=O)N([C@@H](C)CO)C[C@@H](C)[C@H](CN(C)C(=O)NC2CCCCC2)O3)cc1	-	-	-	-	.	-
O=C(CCN1C(=O)/C(=C/c2ccccc2Cl)SC1=S)Nc1ccccc1C(=O)O	-	-	100	-	-	-
Cc1noc(C)c1NC(=O)Nc1ccc2c(c1)C(=O)N([C@@H](C)CO)C[C@@H](C)[C@@H](CN(C)C(=O)Nc1cccc3ccccc13)OCCCC[C@@H](C)O2	.	-	-	-	-	-
COc1ccc(CNC(=O)C2CCCN(S(=O)(=O)c3c(C)n[nH]c3C)C2)cc1 (configuration not stated)	-	.	.	-	.	-
COc1ccccc1N(C)S(=O)(=O)c1ccc(Cl)c(C(=O)NCC2(N(C)C)CCCCC2)c1	-	-	-	-	95	-
CC=Cc1ccc2n(c1=O)C[C@@H]1[C@@H](CO)[C@H](C(=O)NC3CCCC3)N(CCC)[C@H]21 (mixture of isomers)	.	-	.	-	.	.
CO[C@H]1CN(C)C(=O)c2cc(NS(=O)(=O)CC(F)(F)F)ccc2OC[C@H](C)N(Cc2ccccn2)C[C@@H]1C	-	-	-	-	.	.
C=CCNC(=S)N/N=C(\C)c1ccccn1	-	.	95	.	-	-
COc1cc(S(=O)(=O)NC2CCCCC2)ccc1Cl	-	.	.	-	.	121
C[C@@H]1CN([C@H](C)CO)C(=O)Cc2cc(NS(=O)(=O)c3cccs3)ccc2O[C@H]1CN(C)S(=O)(=O)c1ccc(F)cc1	-	-	-	-	-	-
SMILES	C2C12 statin	EWS-Fli block	PAX8 inh HTS	INS-1E GSIS act	Env fusion inh	miR-122 sensor
Cc1ccc(C(=O)O/N=C(\N)c2ccccc2)c(Cl)c1	.	75.1	-	-	-	.
O=S(=O)(c1ccccc1F)N1C[C@@H]2[C@H](c3ccccc31)[C@H](CO)N2Cc1ccc2c(c1)OCO2	-	-	-	-	.	-
OCCNc1nc(-c2ccccc2)c2ccccc2n1	-	.	.	.	.	-
Cc1ccc(S(=O)(=O)Nc2ccc3c(c2)C(=O)N([C@H](C)CO)C[C@@H](C)[C@@H](CN(C)C(=O)CCCN(C)C)OCCCC[C@H](C)O3)cc1	.	-	-	-	-	-
CCCC(=O)N1CC2(C1)CN(C(=O)COC)[C@H](CO)c1c2c2ccc(OC)cc2n1C	.	-	.	-	.	.
CCCN1C[C@@H](C)[C@H](OC)CN(C)C(=O)c2ccc(NC(=O)c3cccc(F)c3)cc2OC[C@@H]1C	-	-	-	-	.	.
Oc1ccc(C[C@H]2CNC(=S)N2CC2CCCN2C[C@H](Cc2ccccc2)N2C[C@H](Cc3ccc(O)cc3)N(CC3CCCCCC3)C2=S)cc1 (some centres not stated)	-	-	73	-	-	-
CCSc1nc2ccccc2n1C(=O)/C=C/c1ccc(OC)c(OC)c1	-	.	64	-	-	-
COC(=O)c1ccc(/C=C/C(=O)c2ccc(OC)c(OC)c2)cc1	-	.	.	.	.	-
Cc1noc(C)c1NC(=O)N(C)C[C@@H]1OCc2ccccc2-c2ccccc2C(=O)N([C@H](C)CO)C[C@H]1C	.	-	-	-	-	.
CO[C@@H]1CN(C)C(=O)c2ccc(NC(=O)c3ccccn3)cc2OC[C@@H](C)N(C(=O)C2CCC2)C[C@H]1C	-	-	-	.	.	-
Clc1ccc(/C=N/NC2=Nc3cccc4cccc2c34)cc1	.	.	-	98.4	-	.
CCCN(CC(=O)Nc1ccccc1OC)C(=O)c1cccc(S(=O)(=O)NCc2ccccc2)c1	.	-	-	-	90.1	.
COc1cccc(-c2cnc3c(NC=O)cc(-c4ccc(S(C)(=O)=O)cc4)cn23)c1	-	-	-	-	-	-
O=C(O)CC(NC(=O)OCc1ccccc1)c1ccccc1 (configuration not stated)	93	.	.	-	.	-
O=C(NC(=S)Nc1ncccn1)c1ccccc1Cl	.	-	70	-	.	.
COc1ccc([C@H]2C/C=C\C[C@@H](c3ccc4c(c3)OCO4)NC(=O)[C@@H](c3ccccc3)CC(=O)N2)c(OC)c1	.	.	.	-	.	.
COc1ccc(CNC(=O)N(C)C[C@H]2OCc3ccccc3-c3ccccc3C(=O)N([C@@H](C)CO)C[C@H]2C)cc1	-	-	-	-	-	.
O=C(c1ccc(Cl)cc1)N1CCCCC(Sc2nnc(-c3ccc4c(c3)OCO4)o2)C1=O (configuration not stated)	-	.	70	.	60	-
